Experimental data: PubChem BioAssay AID1851 (National Center for Advancing Translational Sciences (NCATS), 2009)
Among all 16,000 compounds or so, about 4,000 (25%) were called active. Roughly 26% stayed inconclusive and do not appear here. Calls follow the shape of the dose curve; as a rule, active = well fitted curve in the direction sought with a large enough effect; inconclusive = small, poorly fitted or top-dose-only effect, or effect the other way; inactive = no such curve, though single readings can be large or run the other way. The list is a sample of the results.

Each compound was assayed against Cytochrome P450 2C9 (Homo sapiens) (UniProt P11712) (assay: Cytochrome panel assay with activity outcomes). Details: recombinant CYP, pro-luciferin dealkylation, luminescence, p450-cyp2c9; series mostly up to 57.1 µM.
Chain of Cytochrome P450 2C9 (Homo sapiens) (P11712 whole entry, looked up): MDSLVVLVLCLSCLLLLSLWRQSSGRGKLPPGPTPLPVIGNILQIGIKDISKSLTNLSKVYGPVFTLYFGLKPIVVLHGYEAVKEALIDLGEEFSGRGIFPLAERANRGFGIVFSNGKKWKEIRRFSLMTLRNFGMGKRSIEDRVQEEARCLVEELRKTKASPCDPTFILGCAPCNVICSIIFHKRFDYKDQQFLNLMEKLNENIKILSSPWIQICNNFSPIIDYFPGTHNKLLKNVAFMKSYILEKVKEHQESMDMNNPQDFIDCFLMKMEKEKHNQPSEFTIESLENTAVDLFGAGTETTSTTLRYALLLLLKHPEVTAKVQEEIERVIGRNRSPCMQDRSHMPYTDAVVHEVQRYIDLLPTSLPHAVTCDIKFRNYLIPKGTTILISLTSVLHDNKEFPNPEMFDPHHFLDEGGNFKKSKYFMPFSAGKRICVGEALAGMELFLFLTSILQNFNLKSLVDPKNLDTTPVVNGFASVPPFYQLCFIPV
% is scaled to controls: 0 for no effect and ±100 for the full control effect.

AC50, active:
O=C(O)C1=CC(=C(c2ccc(O)c(C(=O)O)c2)c2ccc(O)c(C(=O)O)c2)C=CC1=O 15.8 µM
Cn1c(=O)c2c(ncn2CC(COCc2ccccc2Cl)OCc2ccccc2Cl)n(C)c1=O (stereo not given) 15.8 µM
CCOC(=O)c1c(-c2ccc(C)o2)csc1NC(=S)NC(=O)N(C)C 10 µM
COc1ccccc1C(=O)NCCn1cc(SCC(=O)Nc2nnc(C)s2)c2ccccc21 2.24 µM
COc1ccc2c(c1OC)C(=O)O[C@@H]2[C@H]1c2c(cc3c(c2OC)OCO3)CCN1C 0.126 µM
O=C(CSc1nc2ccccc2o1)Nc1nc2ccccc2s1 3.98 µM
COC(=O)c1c(NC(=O)C(C)(C)C)sc2c1C(C(=O)OC)CC2 (stereo not given) 20 µM
O=C(N/N=C/c1ccncc1)c1cc([N+](=O)[O-])cc([N+](=O)[O-])c1O 0.0631 µM
O=c1c(-c2cccs2)nc2cncnc2n1Cc1ccccc1 1.26 µM
COc1ccc(-c2cnnn2-c2ccc(NC(=O)c3ccco3)cc2)cc1OC 2.24 µM
COc1cccc(CSc2nnc(C(F)(F)F)n2Cc2ccc(F)cc2)c1 11.2 µM
Cc1noc(NS(=O)(=O)c2cccc3c(N(C)C)cccc23)c1C 0.631 µM
O=C(Nc1ccc2oc(-c3ccccc3F)nc2c1)c1ccc2c(c1)OCCO2 8.91 µM
O=[N+]([O-])c1cc(F)c(N2CCOCC2)cc1N1CCCCC1 7.08 µM
CCCC1S/C(=N/N=C/c2ccc(OC)cc2)N(Cc2ccc(OC)cc2)C1=O (stereo not given) 15.8 µM
CCNc1ncc2nc(CCc3ccccc3)c(=O)n(CCC#N)c2n1 6.31 µM
O=C(Nc1cccc(C(F)(F)F)c1)c1ccc(Cn2cc(Br)cn2)o1 8.91 µM
CCn1c2ccc(Cl)cc2c2nc3ccccc3nc21 10 µM
CCOc1ccc(-c2nnc3ccc(SCC(=O)NCc4ccco4)nn23)cc1 11.2 µM
Cc1ccc(NNS(=O)(=O)c2ccc(C)cc2)cc1 8.91 µM
Cc1nn(Cc2c(F)c(F)c(F)c(F)c2F)c(C)c1NC(=O)c1cccc(COc2ccccc2Cl)c1 8.91 µM

AC50, inactive:
COc1ccc(-c2cc(C(=O)Nc3cc(OC)c(OC)c(OC)c3)no2)cc1OC
CC(=O)c1c(N2CCC(C(N)=O)CC2)nc(=S)n(-c2ccccc2)c1C
CSc1ccc2c(c1)[C@H](N1CCN(C)CC1)Cc1ccccc1S2
Cn1cc(-c2nc3cncnc3n(C3CC3)c2=O)c2ccccc21
C=CCN1C(=CCO)[C@H]2C[C@H]3[C@@H]1CC[C@@]31c3ccccc3N3C=C4[C@@H]5N(/C=C/2[C@H]31)c1ccccc1[C@]51CC[C@H]2[C@H]1C[C@@H]4/C(=C/CO)N2CC=C
COc1cc(N[C@@H](C)CCCN)c2ncccc2c1
CN(C)c1ncc2nc(-c3ccc(F)cc3)c(=O)n(C)c2n1
O=C(/C=C\c1ccc(O)c(O)c1)O[C@@H](Cc1ccc(O)c(O)c1)C(=O)O
Cc1ccc(N2C(=O)CSC2c2cccnc2)cc1F (stereo not given)
COc1ccc(Cl)cc1N=Nc1ncc[nH]1
N#CCCn1c(=O)c(-c2ccc(F)cc2)nc2cnc(Oc3cccc(Cl)c3)nc21
O=P(O)(O)CCP(=O)(c1ccccc1)c1ccccc1
COc1ccccc1CN1CCC2(CC1)CCN(C(=O)c1ccco1)CC2
CCN1CCN(c2nc(C)c3c(n2)CCCC3=O)CC1
C=CCNC(=O)c1cccn1-c1ccsc1C(=O)OC
COCCNC(=O)CCn1nc(-c2ccc(Cl)cc2)ccc1=O
COC(=O)N1CCC[C@@]2(CCN(c3ncccn3)C2)C1
O=C(OCC1CC(c2ccccc2)=NO1)c1ccc(Cl)cc1 (stereo not given)
Cc1nc2ncnn2c(C)c1CCC(=O)NCc1ccco1
O=C1NCCc2c1[nH]c1ccccc21
COc1nc(Oc2ccc(/C=N/O)cc2)nc(N(C)C)n1
Cc1cc(C(C)(C)C)c(O)c(C)c1CC1=NCCN1
CS(=O)(=O)Nc1ccc(S(=O)(=O)N2CCOCC2)cc1
O=C(NCCN1CCN(C(=O)c2cc3ccccc3oc2=O)CC1)c1cc2ccccc2oc1=O
O=C(O)C1=CCCNC1

activity, negative = inhibition, inactive:
O=C(O)CCSCc1ccccc1 24.2% [at 11.4 µM]
CN(C)Cc1ccccc1-c1nc(N2CCOCC2)c2ccccc2n1 5.66% [at 2.29 µM]
N#Cc1cccc(-c2nc(Nc3ccccc3)c3ccccc3n2)c1 -3.27% [at 2.29 µM]
Cc1cnc(CNc2cc(-c3cccnc3)ncn2)cn1 6.31% [at 2.29 µM]
NCCSCCC(=O)O -9.49% [at 11.4 µM]
CC(C)CO/N=C1/C[C@@H](O)[C@@H](O)[C@@H]2[C@@H]3C(=O)N(C[C@@H]4CCCO4)C(=O)[C@H]3CC[C@H]12 9.45% [at 11.4 µM]
CC(C)(C)c1ccc(OC(=O)Nc2ccc(O)c(C(=O)O)c2)cc1 -20.8% [at 11.4 µM]
Cc1ccccc1-c1cc(NCc2ccccc2)ncn1 -15.2% [at 2.29 µM]
Cc1noc(C)c1-c1nccc(N2CCN(C)CC2)n1 14.4% [at 2.29 µM]
CC(=O)OC[C@@H]1O[C@@H](O/N=C2/C[C@@H](O)[C@@H](O)[C@@H]3[C@@H]4C(=O)N(c5cccc(Oc6ccccc6)c5)C(=O)[C@H]4CC[C@H]23)[C@H](OC(C)=O)[C@H](OC(C)=O)[C@@H]1OC(C)=O 1.66% [at 11.4 µM]
Cc1cn(CC[C@H](N)C(=O)O)c(=O)[nH]c1=O 23.1% [at 11.4 µM]
Cc1ccc(S(=O)(=O)N[C@@H]2COC(=O)C/C=C\[C@H](C)COC(=O)N[C@@H](C)C(=O)C/C=C\[C@H]2C)cc1 7.18% [at 11.4 µM]
COc1cccc(-c2nc(NCc3cccs3)c3ccccc3n2)c1 -29.3% [at 2.29 µM]
COc1ccc(CNc2ccnc(-c3cccnc3)n2)c(OC)c1 8.69% [at 2.29 µM]
